Measurements as given in PubChem BioAssay (EPA / NIEHS).
The source made the active and inactive calls. Rule for the calls: active = hit-call score of the fitted dose curve at least 0.9, where 1 is the maximum; inactive = score below 0.9.

assay: CCTE_Shafer_MEA_dev_burst_duration_mean: CCTE's Neural Network Formation Assay for Mean Burst Duration, Shafer Lab (AID 2284045)
How it was run: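 Primary rat cortical neurons on PEI-coated 16-electrode MEA wells, exposed from plating through day 12 with compound renewed at DIV 5 and 9; spontaneous activity recorded days 5, 7, 9, 12. Well-mean burst duration collapsed as trapezoidal AUC, fitted for loss versus DMSO.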

Row | SMILES | outcome
1 | Nc1nc2ncc(CNc3ccc(C(=O)N[C@@H](CCC(=O)O)C(=O)O)cc3)nc2c(=O)[nH]1 | inactive
2 | Cn1c(=O)c2c(ncn2C)n(C)c1=O | inactive
3 | CCC(C)(C)C(=O)O[C@H]1C[C@@H](C)C=C2C=C[C@H](C)[C@H](CC[C@@H]3C[C@@H](O)CC(=O)O3)[C@H]21 | inactive
4 | O=C1CCC(N2C(=O)c3ccccc3C2=O)C(=O)N1 (stereo not given) | inactive
5 | CC[C@H]1OC(=O)[C@H](C)[C@@H](O[C@H]2C[C@@](C)(OC)[C@@H](O)[C@H](C)O2)[C@H](C)[C@@H](O[C@@H]2O[C@H](C)C[C@H](N(C)C)[C@H]2O)[C@](C)(O)C[C@@H](C)C(=O)[C@H](C)[C@@H](O)[C@]1(C)O | inactive
6 | CNCc1ccc(NC(=O)c2c[nH]c3c2C(=O)CCC3)cc1 | inactive
7 | COc1ccc(-n2nc(C(F)F)cc2-c2ccc(S(C)=O)cc2)cc1 (stereo not given) | inactive
8 | O=P(OC(CCl)CCl)(OC(CCl)CCl)OC(CCl)CCl | inactive
9 | CC[C@H](C)C(=O)O[C@H]1C[C@@H](C)C=C2C=C[C@H](C)[C@H](CC[C@@H]3C[C@@H](O)CC(=O)O3)[C@H]21 | inactive
10 | NC(=O)NO | inactive

assay: CCTE_Shafer_MEA_dev_interburst_interval_mean: CCTE's Neural Network Formation Assay for Mean Interburst Interval, Shafer Lab (AID 2284046);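 note: well-mean interburst interval of bursting electrodes as AUC over four recording days; curve fitted for decrease in interburst interval relative to DMSO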
How it was run: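 Network formation assay in primary rat cortical cultures, exposed from DIV 0 to 12. Mean interburst interval per well, integrated as AUC over four recordings.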

Row | SMILES | outcome | AC50
11 | Nc1nc2ncc(CNc3ccc(C(=O)N[C@@H](CCC(=O)O)C(=O)O)cc3)nc2c(=O)[nH]1 | inactive | –
12 | Cn1c(=O)c2c(ncn2C)n(C)c1=O | inactive | –
13 | CCC(C)(C)C(=O)O[C@H]1C[C@@H](C)C=C2C=C[C@H](C)[C@H](CC[C@@H]3C[C@@H](O)CC(=O)O3)[C@H]21 | – | 0.887 µM (active)
14 | O=C1CCC(N2C(=O)c3ccccc3C2=O)C(=O)N1 (stereo not given) | inactive | –
15 | CC[C@H]1OC(=O)[C@H](C)[C@@H](O[C@H]2C[C@@](C)(OC)[C@@H](O)[C@H](C)O2)[C@H](C)[C@@H](O[C@@H]2O[C@H](C)C[C@H](N(C)C)[C@H]2O)[C@](C)(O)C[C@@H](C)C(=O)[C@H](C)[C@@H](O)[C@]1(C)O | inactive | –
16 | CNCc1ccc(NC(=O)c2c[nH]c3c2C(=O)CCC3)cc1 | inactive | –
17 | COc1ccc(-n2nc(C(F)F)cc2-c2ccc(S(C)=O)cc2)cc1 (stereo not given) | inactive | –
18 | O=P(OC(CCl)CCl)(OC(CCl)CCl)OC(CCl)CCl | inactive | –
19 | CC[C@H](C)C(=O)O[C@H]1C[C@@H](C)C=C2C=C[C@H](C)[C@H](CC[C@@H]3C[C@@H](O)CC(=O)O3)[C@H]21 | – | 2.9 µM (active)
20 | NC(=O)NO | inactive | –
